# Values without a mark were called inactive. Records with an inconclusive call do not appear. Where a call stands in place of a potency, no number is given. Active and inactive are the calls of the source. Unless noted, the call rests on the fitted dose curve; in most records, active means well fitted curve in the direction sought with a large enough effect in the repeat runs; inconclusive means weak or mixed curves; inactive means no such curve, though single readings can be large; an effect the other way counts as inactive or inconclusive.
# Tests used:
# [1] = A CellTox Green Cytotoxicity Assay to monitor cytotoxicity in HEK293 cells - 32 hour (AID 1224881); further: nearly all actives have a fitted effect of over 40% in size
# Summary of the method: (§1)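 Read-out: fluorescence of a cell-impermeant cyanine dye staining DNA of dead cells, proportional to cytotoxicity. HEK293, 600 cells/well with reagent, compound (23 nL DMSO) added after 5 h; reads at 0, 8, 16, 24, 32, 40 h.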
# [2] = A CellTox Green Cytotoxicity Assay to monitor cytotoxicity in HepG2 cells - 0 hour (AID 1224882); further: nearly all actives have a fitted effect of over 35% in size
# Summary of the method: (§2)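 HepG2, 600 cells/well premixed w/ CellTox Green; 5 h settle, 37 C/5% CO2; pintool cpd add (DMSO); 37 C, 40 h; fluorescence read at 0, 8, 16, 24, 32, 40 h.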
# [3] = A CellTox Green Cytotoxicity Assay to monitor cytotoxicity in HepG2 cells - 32 hour (AID 1224883); further: nearly all actives have a fitted effect of over 50% in size
# Summary of the method: as §2
# [4] = A CellTox Green Cytotoxicity Assay to monitor cytotoxicity in HEK293 cells - 8 hour (AID 1224884); further: nearly all actives have a fitted effect of over 35% in size
# Summary of the method: as §1
# [5] = qHTS RealTime-Glo MT Cell Viability Assay in HEK293 cells - 24 hour (AID 1224886); further: nearly all actives have a fitted effect of over 50% in size; further: potency means the concentration at half of the fitted maximal effect
# Summary of the method: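 Cells + reagent dispensed (600 cells/well, HEK293) → 5 h at 37 C/5% CO2 → 23 nL compound in DMSO pinned → 40 h at 37 C → luminescence read at 0, 8, 16, 24, 32, 40 h.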
# [6] = A CellTox Green Cytotoxicity Assay to monitor cytotoxicity in HEK293 cells - 16 hour (AID 1224888); further: nearly all actives have a fitted effect of over 35% in size
# Summary of the method: as §1
# [7] = qHTS RealTime-Glo MT Cell Viability Assay in HepG2 cells - 0 hour (AID 1224889); further: nearly all actives have a fitted effect of over 50% in size
# Summary of the method: (§3)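 Real-time, nonlytic viability: 600 HepG2 cells/well mixed with NanoLuc enzyme plus prosubstrate; 5 h settle, compound (DMSO) added by pintool; luminescence monitored over 40 h at 37 C.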
# [8] = A CellTox Green Cytotoxicity Assay to monitor cytotoxicity in HepG2 cells - 8 hour (AID 1224890); further: nearly all actives have a fitted effect of over 45% in size
# Summary of the method: as §2
# [9] = qHTS assay to identify small molecule antagonists of the estrogen receptor alpha (ER-alpha) signaling pathway using the BG1 cell line in the presence of 0.1 nM 17-beta-estradiol - cell viability counter screen (AID 1259241); further: nearly all actives have a fitted effect of over 40% in size
# Summary of the method: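 Cells were plated and left 24 hr, compounds in DMSO were pinned in, 17beta-estradiol was added to 0.1 nM final, and after 22 hr CellTiter-Fluor reagent was added for 30 min before fluorescence was read.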
# [10] = qHTS assay to identify small molecule antagonists of the androgen receptor (AR) signaling pathway using the MDA cell line in the presence of 0.5 nM R1881 - cell viability counter screen (AID 1259242); further: nearly all actives have a fitted effect of over 45% in size; further: potency means the concentration at half of the fitted maximal effect
# Summary of the method: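 Live-cell protease fluorescence, CellTiter-Fluor, 30 min at 37C. Cells: MDA-kb2, 3,000/well, preincubated 5 hr. Compounds plus 0.5 nM R1881 final, 16 hr, 37C, 0% CO2.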
# [11] = qHTS assay to identify small molecule phospholipidosis (PLD) inducers (AID 1259344; active means well fitted curve in the direction sought with a large enough effect; an effect the other way counts as inactive or inconclusive)
# Summary of the method: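 Cells (HepG2, 900 per well) attach for 4 h, receive LipidTOX Red and compound together, incubate 24 h at 37 C, are fixed 30 min with paraformaldehyde/Hoechst, then imaged at one site per well.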
# [12] = qHTS assay to identify small molecule HDAC inhibitors - cell viability counter screen (AID 1259365); further: series mostly up to about 92 µM; nearly all actives have a fitted effect of over 50% in size
# Summary of the method: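 Counter screen in wild-type HCT-116 cells: compounds dissolved in DMSO are pin-transferred onto overnight-plated cells and left 2hr at 37C. ATP-based CellTiter-Glo luminescence then measures viable cells.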
# [13] = qHTS assay to identify small molecule agonists of the sonic hedgehog signaling (Shh) pathway - cell viability counter screen (AID 1259366); further: nearly all actives have a fitted effect of over 50% in size; further: potency means the concentration at half of the fitted maximal effect
# Summary of the method: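 Cells are plated at 2,000 per well and left 4hr at 37C, 5% CO2 before compound addition. After 23hr of treatment, CellTiter-Fluor reagent is added for 1hr at 37C and fluorescence is measured.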
# [14] = qHTS assay to identify small molecule antagonists of the sonic hedgehog signaling (Shh) pathway - cell viability counter screen (AID 1259367); further: nearly all actives have a fitted effect of over 55% in size
# Summary of the method: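 Cytotoxicity was assessed in parallel with Shh reporter activity by measuring live-cell protease fluorescence (CellTiter-Fluor) in NIH/3T3 cells stably carrying Gli1-Luc, treated with compound under conditioned medium stimulation for 23 hr plus 1 hr reagent incubation.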
# [15] = qHTS assay to identify small molecule agonists of the sonic hedgehog signaling (Shh) pathway (AID 1259368; calls by dose curve;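 further: NIH/3T3-derived 3T3Gli1-Luc cells carrying a stable Gli1-driven firefly luciferase reporter; series mostly up to about 92 µM; nearly all actives have a fitted effect of over 15% in size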)
# Summary of the method: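 Read-out: firefly luciferase luminescence from a Gli1 response element reporter stably integrated in NIH/3T3-derived 3T3Gli1-Luc cells, measured 30 min at room temperature after reagent addition. Compound exposure lasted 24 hr at 37 C, 5% CO2.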
# [16] = qHTS RealTime-Glo MT Cell Viability Assay in HepG2 cells - 16 hour (AID 1224885); further: nearly all actives have a fitted effect of over 50% in size; further: potency means the concentration at half of the fitted maximal effect
# Summary of the method: as §3
# [17] = qHTS RealTime-Glo MT Cell Viability Assay in HEK293 cells - 8 hour (AID 1224887); further: nearly all actives have a fitted effect of over 50% in size; further: potency means the concentration at half of the fitted maximal effect
# Summary of the method: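 Luminescence readout at each listed time point; HEK293, 600 cells/well, RealTime-Glo MT reagent added with cells; compounds pinned (23 nL in DMSO) after 5 h at 37 C; continuous culture at 37 C.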
# [18] = target: Estrogen receptor (Homo sapiens) (UniProt P03372); assay: qHTS assay to identify small molecule antagonists of the estrogen receptor alpha (ER-alpha) signaling pathway using the BG1 cell line in the presence of 0.1 nM 17-beta-estradiol (AID 1259244); further: nearly all actives have a fitted effect of over 50% in size; further: potency means the concentration at half of the fitted maximal effect
# Summary of the method: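 Luminescence after ONE-Glo (30 min, room temperature) measured ERE-luciferase activity in VM7Luc4E2 cells treated 22 h with compound and 0.1 nM final 17beta-estradiol as stimulator.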
# [19] = target: Androgen receptor (Homo sapiens) (UniProt P10275); assay: qHTS assay to identify small molecule antagonists of the androgen receptor (AR) signaling pathway using the MDA cell line in the presence of 0.5 nM R1881 (AID 1259243)
# Summary of the method: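 MDA-kb2, MMTV-luc (AR/GR elements); 3,000 cells/well; cpd + 0.5 nM R1881 final; 16 hr 37C, 0% CO2; ONE-Glo 30 min RT; luminescence.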
# [20] = qHTS assay to identify small molecule HDAC inhibitors (AID 1259364); further: potency means the concentration at half of the fitted maximal effect;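 further: wild-type HCT-116 cells with endogenous class I/II HDAC activity; nearly all actives have a fitted effect of over 45% in size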
# Summary of the method: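 HCT-116 (wild type), 1,500 cells/well, overnight; compound 2 hr 37C 5% CO2; HDAC-Glo I/II reagent 30 min RT; luminescence readout.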
# Estrogen receptor (Homo sapiens), sequence (P03372 whole entry, looked up): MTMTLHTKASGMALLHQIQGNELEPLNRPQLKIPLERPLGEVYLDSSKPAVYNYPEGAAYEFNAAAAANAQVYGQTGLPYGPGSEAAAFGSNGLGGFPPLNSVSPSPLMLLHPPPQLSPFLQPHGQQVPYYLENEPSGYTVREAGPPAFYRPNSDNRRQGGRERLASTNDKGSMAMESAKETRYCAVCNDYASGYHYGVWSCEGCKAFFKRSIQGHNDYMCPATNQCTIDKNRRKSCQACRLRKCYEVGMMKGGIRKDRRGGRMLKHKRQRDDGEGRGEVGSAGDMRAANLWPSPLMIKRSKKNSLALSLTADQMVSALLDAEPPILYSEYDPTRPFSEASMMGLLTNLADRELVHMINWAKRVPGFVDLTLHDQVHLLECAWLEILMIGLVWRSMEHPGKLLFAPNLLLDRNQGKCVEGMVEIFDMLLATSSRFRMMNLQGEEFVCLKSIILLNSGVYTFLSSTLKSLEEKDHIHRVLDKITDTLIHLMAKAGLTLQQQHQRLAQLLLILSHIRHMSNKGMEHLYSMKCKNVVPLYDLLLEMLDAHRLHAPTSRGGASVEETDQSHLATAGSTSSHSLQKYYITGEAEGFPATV
# Androgen receptor (Homo sapiens), sequence (P10275 whole entry, looked up): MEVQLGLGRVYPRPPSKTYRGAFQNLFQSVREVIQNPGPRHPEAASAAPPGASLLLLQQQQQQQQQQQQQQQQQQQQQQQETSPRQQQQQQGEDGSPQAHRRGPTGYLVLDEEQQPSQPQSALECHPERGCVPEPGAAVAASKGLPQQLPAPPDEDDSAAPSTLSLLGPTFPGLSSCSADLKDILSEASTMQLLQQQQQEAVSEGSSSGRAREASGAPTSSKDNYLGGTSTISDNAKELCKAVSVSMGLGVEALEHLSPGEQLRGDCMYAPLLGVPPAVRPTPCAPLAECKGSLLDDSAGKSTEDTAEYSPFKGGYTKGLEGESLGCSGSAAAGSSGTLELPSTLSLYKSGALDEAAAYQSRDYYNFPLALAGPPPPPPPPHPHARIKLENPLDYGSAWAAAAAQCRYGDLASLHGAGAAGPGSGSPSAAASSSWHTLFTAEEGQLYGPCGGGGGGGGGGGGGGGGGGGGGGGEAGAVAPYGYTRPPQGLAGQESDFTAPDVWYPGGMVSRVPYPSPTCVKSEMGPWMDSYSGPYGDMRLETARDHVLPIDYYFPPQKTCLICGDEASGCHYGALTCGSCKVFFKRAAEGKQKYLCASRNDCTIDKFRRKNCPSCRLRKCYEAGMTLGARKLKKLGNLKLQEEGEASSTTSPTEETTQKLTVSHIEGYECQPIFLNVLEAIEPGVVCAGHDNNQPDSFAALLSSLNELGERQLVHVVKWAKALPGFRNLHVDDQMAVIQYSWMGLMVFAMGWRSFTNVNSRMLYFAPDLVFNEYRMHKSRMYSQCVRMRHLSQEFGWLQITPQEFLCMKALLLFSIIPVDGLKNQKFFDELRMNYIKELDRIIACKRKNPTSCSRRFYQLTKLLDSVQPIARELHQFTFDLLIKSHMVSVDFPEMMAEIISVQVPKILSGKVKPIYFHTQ
smiles,measurement,setting,value
N#C/C(=C1/SC[C@@H](c2ccc(Cl)cc2Cl)S1)n1ccnc1,Potency,[1],inactive
same,Potency,[2],inactive
same,Potency,[3],inactive
same,Potency,[4],inactive
same,Potency,[5],inactive
same,Potency,[6],inactive
same,Potency,[7],inactive
same,Potency,[8],inactive
same,Potency,[9],inactive
same,Potency,[10],inactive
same,outcome,[11],inactive
same,Potency,[12],inactive
same,Potency,[13],inactive
same,Potency,[14],inactive
same,Potency,[15],inactive
O=Cc1c(Cl)cccc1Cl,Potency,[1],inactive
same,Potency,[2],inactive
same,Potency,[3],inactive
same,Potency,[16],inactive
same,Potency,[5],inactive
same,Potency,[17],inactive
same,Potency,[6],inactive
same,Potency,[7],inactive
same,Potency,[8],inactive
same,Potency,[9],inactive
same,Potency,[10],inactive
same,Potency,[18],inactive
same,Potency,[12],inactive
same,Potency,[13],inactive
same,Potency,[14],inactive
same,Potency,[15],inactive
CCC(C)=O,Potency,[1],inactive
same,Potency,[2],inactive
same,Potency,[3],inactive
same,Potency,[16],inactive
same,Potency,[5],inactive
same,Potency,[17],inactive
same,Potency,[7],inactive
same,Potency,[9],inactive
same,Potency,[10],inactive
same,Potency,[12],inactive
same,Potency,[13],inactive
same,Potency,[14],inactive
same,Potency,[15],inactive
Cc1cc2nc3ccc(=[N+](C)C)cc-3sc2cc1N,Potency,[1],inactive
same,Potency,[2],inactive
same,Potency,[3],inactive
same,Potency,[16],9.52 µM (active)
same,Potency,[5],2.68 µM (active)
same,Potency,[17],1.9 µM (active)
same,Potency,[6],inactive
same,Potency,[7],inactive
same,Potency,[8],inactive
same,Potency,[10],2.66 µM (active)
same,Potency,[19],1.5 µM (active)
same,Potency,[18],26.6 µM (active)
same,PLD induction,[11],-3.22% [at 0.306 µM]
same,Potency,[20],10.6 µM (active)
same,Potency,[13],9.44 µM (active)
same,Potency,[14],inactive
same,Potency,[15],inactive
Nc1ccc(S(=O)(=O)O)cc1,Potency,[1],inactive
same,Potency,[2],inactive
same,Potency,[3],inactive
same,Potency,[16],inactive
same,Potency,[5],inactive
same,Potency,[17],inactive
same,Potency,[7],inactive
same,Potency,[8],inactive
same,Potency,[9],inactive
same,Potency,[10],inactive
same,Potency,[18],inactive
same,Potency,[20],inactive
same,Potency,[12],inactive
same,Potency,[13],inactive
same,Potency,[14],inactive
same,Potency,[15],inactive
CC(C)C(OC(=O)c1ccccc1)C(C)(C)COC(=O)c1ccccc1 (centres undefined),Potency,[1],inactive
same,Potency,[2],inactive
same,Potency,[3],inactive
same,Potency,[16],inactive
same,Potency,[17],inactive
same,Potency,[6],inactive
same,Potency,[7],inactive
same,Potency,[9],inactive
same,Potency,[10],inactive
same,Potency,[12],inactive
same,Potency,[13],inactive
same,Potency,[14],inactive
same,Potency,[15],inactive
Nc1ccc(Cl)cc1[N+](=O)[O-],Potency,[1],inactive
same,Potency,[2],inactive
same,Potency,[3],inactive
same,Potency,[16],inactive
same,Potency,[5],inactive
same,Potency,[17],inactive
same,Potency,[6],inactive
same,Potency,[7],inactive
same,Potency,[8],inactive
same,Potency,[9],inactive
same,Potency,[10],inactive
same,Potency,[19],27 µM (active)
same,Potency,[18],inactive
same,Potency,[12],inactive
same,Potency,[13],inactive
same,Potency,[14],inactive
same,Potency,[15],inactive
Cc1nc2ccccc2s1,Potency,[1],inactive
same,Potency,[2],inactive
same,Potency,[3],inactive
same,Potency,[16],inactive
same,Potency,[5],inactive
same,Potency,[17],inactive
same,Potency,[6],inactive
same,Potency,[7],inactive
same,Potency,[8],inactive
same,Potency,[9],inactive
same,Potency,[10],inactive
same,Potency,[18],inactive
same,Potency,[20],inactive
same,Potency,[12],inactive
same,Potency,[13],inactive
same,Potency,[14],inactive
same,Potency,[15],inactive
